Consider 28 compounds from PubChem BioAssay (NCATS).

A short description of experiment [1]: A High-Content qHTS Against Drug Library for the Identification of Small Molecules that Inhibit DYT1 Early Onset Primary Dystonia-Associated Cell Pathology (AID 1645839; calls by dose curve; also: potency is read from the fitted curve at half-maximal effect). An outline of the steps:
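Cells were seeded and left for 24 h, then dosed with compound alongside tetracycline induction of mutant EGFP-TorsinA. They were incubated for 48 h, fixed in 4% paraformaldehyde, permeabilized and imaged for mislocalization (%pathology) and cell count.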
(In general: qHTS replaces the single test concentration by a dilution series.)

Experiment [2] deals with Cytochrome P450 2D6 (Homo sapiens) (UniProt P10635). Nature of the experiment: Cytochrome P450 family 2 subfamily D member 6 (CYP2D6) small molecule antagonists: luciferase biochemical (cell-free) qHTS assay (AID 1645840). Also: nearly all actives have a fitted effect of over 55% in size. Also: potency is read from the fitted curve at half-maximal effect. The gist of the method:
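P450-Glo CYP2D6 system: proluciferin substrate converted by enzyme to luciferin, read by luminescence proportional to activity. Enzyme-substrate mix with compound 10 min at room temperature, then NADPH regeneration 1 h before detection reagent.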

Experiment [3] has as its target Cytochrome P450 2C9 (Homo sapiens) (UniProt P11712). The experiment can be described thus: Cytochrome P450 family 2 subfamily C member 9 (CYP2C9) small molecule antagonists: luciferase biochemical (cell-free) qHTS assay (AID 1645842). Also: nearly all actives have a fitted effect of over 55% in size. Also: potency is read from the fitted curve at half-maximal effect. An outline of the steps:
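P450-Glo CYP2C9 system: proluciferin substrate with enzyme in mix containing 0.4% BSA, 10 min at room temperature, then NADPH regeneration solution added and incubated 1 h at 37C. Detection reagent stopped reaction; luminescence read after 20 min as RLU.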

Experiment [4] can be described thus: Primary qHTS for inhibitors of nuclear receptor binding SET domain protein 2 (NSD2) in an isogenic RCH-ACV NSD2 p.E1099K mutant (9B) (AID 1645876; active = well fitted curve in the direction sought with a large enough effect; an effect the other way counts as inactive or inconclusive; also: nearly all actives have a fitted effect of over 70% in size; also: potency is read from the fitted curve at half-maximal effect).
A short description of experiment [5]: Primary qHTS for inhibitors of nuclear receptor binding SET domain protein 2 (NSD2) in an RCH-ACV wild type WT cells (2C) (AID 1645877; active = well fitted curve in the direction sought with a large enough effect; an effect the other way counts as inactive or inconclusive; also: nearly all actives have a fitted effect of over 70% in size; also: potency is read from the fitted curve at half-maximal effect).
The target of experiment [6] is Cytochrome P450 3A4 (Homo sapiens) (UniProt P08684). Nature of the experiment: Cytochrome P450 family 3 subfamily A member 4 (CYP3A4) small molecule antagonists: luciferase qHTS assay (AID 1645841). Also: nearly all actives have a fitted effect of over 45% in size. An outline of the steps:
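P450-Glo CYP3A4 enzyme with proluciferin substrate preincubated 10 min with compound at room temperature, then NADPH regeneration 1 h. Luciferin detection reagent added for 20 min; luminescence recorded. Ketoconazole positive control.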

Experiment [7] deals with Papain (Carica papaya) (UniProt P00784). The experiment can be described thus: Primary qHTS assay for inhibitors of the protease papain (AID 1645873; active = well fitted curve in the direction sought with a large enough effect; an effect the other way counts as inactive or inconclusive;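 also: papain turnover of Z-FR-AMC read as the AMC fluorescence gain over 10 min; series mostly up to about 50 µM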).
The target of experiment [8] is Rap guanine nucleotide exchange factor 3 (Homo sapiens) (UniProt O95398). Nature of the experiment: Confirmatory qHTS for antagonist of cAMP-regulated guanine nucleotide exchange factor 3 (EPAC1) (AID 1645880; active = well fitted curve in the direction sought with a large enough effect; an effect the other way counts as inactive or inconclusive; also: nearly all actives have a fitted effect of over 55% in size). An outline of the steps:
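Released BODIPY-GDP fluoresces less than Rap1-bound BODIPY-GDP; the signal is followed at 480/540 nm at 5-min intervals over 30 min, after 5 min at room temperature. Reactions contain 100 nM EPAC1, 250 nM RAP1B-BODIPY-GDP and 50 uM GDP; results are normalized to ATA and DMSO.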

Experiment [9] shares this target. The experiment can be described thus: Confirmatory qHTS for agonist of cAMP-regulated guanine nucleotide exchange factor 3 (EPAC1) (AID 1645881; active = well fitted curve in the direction sought with a large enough effect; an effect the other way counts as inactive or inconclusive;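 also: EPAC1 catalysed release of BODIPY-GDP from Rap1B seen as fluorescence loss; nearly all actives have a fitted effect of over 75% in size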).

“And” between values parts separate entries of the source, which are not always exact repeats. Equal entries are not always repeated. Results filed as inconclusive are left out. Some compounds were tested as several samples or in several runs, with calls that do not always agree. The source made the active and inactive calls. Unless noted, calls follow the shape of the dose curve; as a rule, active = well fitted curve in the direction sought with a large enough effect in the repeat runs; inconclusive = weak or mixed curves; inactive = no such curve, though single readings can be large; an effect the other way counts as inactive or inconclusive.

Sequence of Rap guanine nucleotide exchange factor 3 (Homo sapiens) (O95398 whole entry, looked up): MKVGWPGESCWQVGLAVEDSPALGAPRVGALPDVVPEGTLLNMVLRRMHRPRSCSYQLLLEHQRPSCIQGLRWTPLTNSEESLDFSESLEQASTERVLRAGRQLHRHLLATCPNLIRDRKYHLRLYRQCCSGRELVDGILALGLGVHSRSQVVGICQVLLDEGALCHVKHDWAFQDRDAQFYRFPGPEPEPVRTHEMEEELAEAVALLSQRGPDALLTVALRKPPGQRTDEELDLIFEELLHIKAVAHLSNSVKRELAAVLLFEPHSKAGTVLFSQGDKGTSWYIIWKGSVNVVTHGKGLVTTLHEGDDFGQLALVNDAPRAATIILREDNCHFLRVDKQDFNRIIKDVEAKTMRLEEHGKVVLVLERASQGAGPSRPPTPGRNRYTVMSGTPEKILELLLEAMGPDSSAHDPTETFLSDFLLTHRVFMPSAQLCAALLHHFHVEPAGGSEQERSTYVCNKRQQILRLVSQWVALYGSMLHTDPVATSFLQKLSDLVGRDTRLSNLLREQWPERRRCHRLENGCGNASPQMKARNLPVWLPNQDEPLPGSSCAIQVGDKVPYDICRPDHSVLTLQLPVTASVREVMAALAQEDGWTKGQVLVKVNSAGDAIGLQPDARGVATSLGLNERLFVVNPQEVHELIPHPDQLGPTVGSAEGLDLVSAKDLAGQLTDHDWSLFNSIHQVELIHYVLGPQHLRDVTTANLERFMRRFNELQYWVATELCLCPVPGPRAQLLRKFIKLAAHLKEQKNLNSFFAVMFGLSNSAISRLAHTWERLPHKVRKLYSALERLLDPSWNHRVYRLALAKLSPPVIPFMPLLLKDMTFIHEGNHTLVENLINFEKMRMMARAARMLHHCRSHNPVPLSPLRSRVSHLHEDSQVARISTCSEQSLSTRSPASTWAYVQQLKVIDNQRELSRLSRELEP
Sequence of Papain (Carica papaya) (P00784 whole entry, looked up): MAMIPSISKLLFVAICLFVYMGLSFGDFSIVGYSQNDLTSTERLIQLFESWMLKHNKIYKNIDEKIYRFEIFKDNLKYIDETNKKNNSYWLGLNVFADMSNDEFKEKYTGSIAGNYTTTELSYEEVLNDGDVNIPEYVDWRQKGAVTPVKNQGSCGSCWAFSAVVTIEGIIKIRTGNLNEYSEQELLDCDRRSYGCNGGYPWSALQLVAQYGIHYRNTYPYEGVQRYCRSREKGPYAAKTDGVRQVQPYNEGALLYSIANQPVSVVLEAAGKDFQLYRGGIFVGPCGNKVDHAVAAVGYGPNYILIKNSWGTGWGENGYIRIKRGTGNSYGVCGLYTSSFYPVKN
Sequence of Cytochrome P450 2D6 (Homo sapiens) (P10635 whole entry, looked up): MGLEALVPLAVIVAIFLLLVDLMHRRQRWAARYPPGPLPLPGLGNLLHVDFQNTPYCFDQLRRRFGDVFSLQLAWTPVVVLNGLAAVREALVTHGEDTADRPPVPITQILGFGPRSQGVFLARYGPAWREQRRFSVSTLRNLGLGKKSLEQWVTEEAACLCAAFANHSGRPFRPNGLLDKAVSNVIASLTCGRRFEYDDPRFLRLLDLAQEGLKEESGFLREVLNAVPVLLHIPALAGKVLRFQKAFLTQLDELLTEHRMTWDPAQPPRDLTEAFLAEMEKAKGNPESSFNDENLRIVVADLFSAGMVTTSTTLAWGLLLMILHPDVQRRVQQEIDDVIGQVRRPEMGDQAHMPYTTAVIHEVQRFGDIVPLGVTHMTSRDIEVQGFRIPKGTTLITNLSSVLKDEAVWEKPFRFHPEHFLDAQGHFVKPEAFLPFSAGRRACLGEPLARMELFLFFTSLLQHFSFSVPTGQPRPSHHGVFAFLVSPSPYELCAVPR
Sequence of Cytochrome P450 2C9 (Homo sapiens) (P11712 whole entry, looked up): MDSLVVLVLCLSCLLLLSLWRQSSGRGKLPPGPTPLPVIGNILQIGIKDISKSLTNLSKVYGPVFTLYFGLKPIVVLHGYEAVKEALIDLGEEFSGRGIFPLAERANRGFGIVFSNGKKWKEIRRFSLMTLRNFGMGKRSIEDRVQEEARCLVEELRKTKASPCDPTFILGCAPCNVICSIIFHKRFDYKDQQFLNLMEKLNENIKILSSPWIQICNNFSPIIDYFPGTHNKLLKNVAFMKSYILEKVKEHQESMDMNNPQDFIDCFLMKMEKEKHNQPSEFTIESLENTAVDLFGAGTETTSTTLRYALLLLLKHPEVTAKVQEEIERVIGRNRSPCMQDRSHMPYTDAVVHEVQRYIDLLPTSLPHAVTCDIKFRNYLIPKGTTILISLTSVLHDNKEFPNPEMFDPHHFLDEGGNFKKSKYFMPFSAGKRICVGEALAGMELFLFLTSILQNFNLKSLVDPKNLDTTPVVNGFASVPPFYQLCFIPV
Sequence of Cytochrome P450 3A4 (Homo sapiens) (P08684 whole entry, looked up): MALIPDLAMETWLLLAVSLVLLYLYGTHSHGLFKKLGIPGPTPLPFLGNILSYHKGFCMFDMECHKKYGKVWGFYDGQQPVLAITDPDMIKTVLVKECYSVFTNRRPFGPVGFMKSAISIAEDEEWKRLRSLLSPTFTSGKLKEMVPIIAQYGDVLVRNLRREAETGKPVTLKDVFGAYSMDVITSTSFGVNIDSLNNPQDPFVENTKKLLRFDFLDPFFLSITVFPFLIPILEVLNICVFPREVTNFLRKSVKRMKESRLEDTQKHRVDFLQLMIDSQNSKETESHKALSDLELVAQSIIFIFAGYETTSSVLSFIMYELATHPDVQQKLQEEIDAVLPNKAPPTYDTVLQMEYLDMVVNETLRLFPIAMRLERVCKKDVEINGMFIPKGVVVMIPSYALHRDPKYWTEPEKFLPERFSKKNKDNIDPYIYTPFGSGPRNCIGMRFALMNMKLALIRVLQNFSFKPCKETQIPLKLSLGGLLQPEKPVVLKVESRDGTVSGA

As to `CC(=O)c1ccc(OCC(=O)N2CCCCC2)cc1`, the Potency result in [1], in [2], in experiment [3], in experiment [4] and in experiment [5] was “inactive” in each case.

Turning to `CCOC(=O)c1ccccc1O`, the Potency entry in experiment [1], in experiment [2], in experiment [3], in experiment [4] and in experiment [5] was “inactive” throughout. For the same compound, the compound was classed as inactive in [6].

Turning to `CCCCCCCCCCCC(=O)[O][Sn]([CH2]CCC)([CH2]CCC)[O]C(=O)CCCCCCCCCCC`, the Potency result in experiment [1], in experiment [2], in experiment [3], in [4] and in experiment [5] was “inactive” throughout.

In the case of `N=C1N=C(N)c2cc3ccccc3cc21`, the Potency in experiment [1] was 35.5 µM (active); in experiment [2], 31.7 µM (active). Also, in experiment [3], the Potency result is “inactive”.

In the case of `CC(C(=O)O)c1ccc(C(=O)c2ccccc2)s1` (stereo not given), the Potency result in experiment [1], in experiment [2], in experiment [4] and in experiment [5] was “inactive” each time. For the same compound, the Potency in [3] is 15.5 µM (active).

For `Cc1nc2ccccc2n1Cc1ccc(Cl)cc1`, the Potency entry in [1] is “inactive”. In addition, the Potency in experiment [2] is 7.76 µM (active); in experiment [3], 11 µM (active).

For `CC(C(=O)O)c1ccc2c(c1)[nH]c1ccc(Cl)cc12` (stereo not given), the Potency result in [1], in experiment [2], in experiment [3], in experiment [4] and in [5] was “inactive” throughout.

As to `CN1CCN(c2cc3c(nn2)Oc2ccccc2N3C)CC1`, the Potency entry in experiment [1], in experiment [2] and in experiment [3] was “inactive” each time.

As for `c1ccc2sc(SN3CCOCC3)nc2c1`, the Potency entry in experiment [1], in [2], in [4] and in experiment [5] was “inactive” throughout. For the same compound, the Potency in [3] was 10.7 µM (active) and 15.5 µM (active).

Regarding `CC(C)OC(=O)c1cc(C(=O)OC(C)C)cc([N+](=O)[O-])c1`, the Potency entry in experiment [1], in experiment [4] and in experiment [5] was “inactive” each time. The Potency in experiment [2] was 3.73 µM (active); in experiment [3], 0.748 µM (active).

For `O=C(CCN1CCN(CCO)CC1)N1c2ccccc2Sc2ccc(C(F)(F)F)cc21`, the Potency entry in [1], in experiment [2], in [3], in experiment [4] and in experiment [5] was “inactive” throughout.

Turning to `O=C(O)c1cc(O)c(O)c(O)c1`, the Potency entry in experiment [1], in experiment [2] and in experiment [3] was “inactive” throughout.

`[O-][n+]1ccccc1SSc1cccc[n+]1[O-]`: the Potency in [1] is 3.16 µM (active); in experiment [2] it was 1.34 µM (active); in experiment [3] it was 1.34 µM (active); in experiment [4], 0.082 µM (active); in [5] it was 0.103 µM (active).

In the case of `Nc1ccc(O)c([N+](=O)[O-])c1`, the Potency entry in experiment [1] was “inactive”. In addition, the Potency in experiment [2] was 32.9 µM (active); in experiment [3], 21.8 µM (active).

Consider `c1ccc2sc(SSc3nc4ccccc4s3)nc2c1`, for which the Potency entry in experiment [1] and in experiment [2] was “inactive” each time. The Potency in experiment [3] is 9.52 µM (active).

Turning to `N=C(N)N`, the Potency entry in [1], in [2], in experiment [3], in [4] and in experiment [5] was “inactive” in each case. The compound was called inactive in experiment [6].

For `CC(N)C(=O)OC(C)(C)Cc1ccc(Cl)cc1` (stereo not given), the Potency entry in [1], in [7] and in [4] was “inactive” throughout. Also, the Potency in experiment [2] and in experiment [3] was 12.3 µM (active) in each case.

Regarding `CC(C(=O)O)c1ccc(C(=O)c2cccs2)cc1` (stereo not given), the Potency entry in [1] and in [2] was “inactive” in each case. For the same compound, the Potency in experiment [3] is 7.76 µM (active).

In the case of `COc1cccc2c1C(=O)c1c(O)c3c(c(O)c1C2=O)C[C@@](O)(C(=O)CO)C[C@@H]3O[C@H]1C[C@H](N)[C@H](O[C@@H]2CCCCO2)[C@H](C)O1`, the Potency in experiment [1] is 10 µM (active); in experiment [3] it was 12.3 µM (active); in [4], 0.0067 µM (active); in [5], 0.0038 µM (active). Moreover, in [2], the Potency entry is “inactive”.

As for `Cc1c(C(=O)O)c(O)cc2c1C(=O)c1c(O)c([C@@H]3O[C@H](CO)[C@@H](O)[C@H](O)[C@H]3O)c(O)c(O)c1C2=O`, the Potency entry in experiment [1] and in experiment [2] was “inactive” in each case.

Turning to `CCC1C(=O)OCC1Cc1cncn1C` (stereo not given), the Potency entry in experiment [1], in experiment [2], in [3], in experiment [7], in [4] and in experiment [5] was “inactive” throughout. In [6], the compound was classed as inactive.

As for `CC(=O)SCC(CC(=O)c1ccc(C)cc1)C(=O)O` (stereo not given), the Potency result in experiment [1] and in experiment [2] was “inactive” throughout.

As for `Cc1ccc(C(=O)c2ccc(CC(=O)O)n2C)cc1`, the Potency entry in [1], in experiment [2], in experiment [4] and in [5] was “inactive” in each case. Also, the Potency result in [3] is “inactive and 15.1 µM (active)”.

For `C=CCCCCCCCCC(=O)O`, the Potency entry in [1], in experiment [2], in experiment [3], in experiment [4] and in experiment [5] was “inactive” in each case.

For the compound `NS(=O)(=O)c1ccc(-n2nc(C(F)(F)F)cc2-c2ccc(Cl)cc2)cc1`, in experiment [7], the Potency entry is “inactive”.

With `CN1CC(=O)N/C1=N/C(=O)Nc1cccc(Cl)c1`, the Potency entry in experiment [7] is “inactive”.

`c1ccc(CCNc2nc(-c3ccccc3)cs2)cc1`: the Potency entry in experiment [8] and in experiment [9] was “inactive” in each case.

On to `Nc1cc(-c2ccncc2)c[nH]c1=O`, for which the Potency result in [8] and in experiment [9] was “inactive” each time.
